In the library only some 0.84% were active in any assay of this set; here they are far more common.
PPARg SRC-2 ag = PPARgamma-driven SRC-2 recruitment agonism. PPARgamma LBD-SRC-2 recruitment, biochemical. actives 0.34% (n = 200,000). activation, % at 8 µM; in the data active = activation above about 22%;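 note: 0% = vehicle and 100% = reference agonist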
Target sequence (P37231 whole entry, looked up, the tested form may be a part): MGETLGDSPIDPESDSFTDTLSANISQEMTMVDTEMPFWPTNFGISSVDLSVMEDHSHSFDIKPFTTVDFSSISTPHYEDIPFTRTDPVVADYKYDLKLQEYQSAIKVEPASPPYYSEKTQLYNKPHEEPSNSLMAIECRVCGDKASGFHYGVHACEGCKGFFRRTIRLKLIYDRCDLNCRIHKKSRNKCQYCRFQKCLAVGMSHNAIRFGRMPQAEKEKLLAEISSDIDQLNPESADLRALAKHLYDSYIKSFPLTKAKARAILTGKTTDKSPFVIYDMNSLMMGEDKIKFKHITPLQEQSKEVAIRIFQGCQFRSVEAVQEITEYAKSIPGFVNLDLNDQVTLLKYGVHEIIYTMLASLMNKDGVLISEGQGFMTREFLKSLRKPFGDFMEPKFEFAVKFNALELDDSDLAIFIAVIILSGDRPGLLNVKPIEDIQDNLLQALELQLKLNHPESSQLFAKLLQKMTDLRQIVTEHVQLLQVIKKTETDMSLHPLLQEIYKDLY
TR-FRET SRC-2 ct = counter-screen for PPARgamma SRC-2 recruitment agonists: TR-FRET artefact | hits give high values | TR-FRET ratio at 8 µM | actives 0.4% (n = 200,000) | AID 1049
SRC3 TRFRET art = counter-screen for PPARgamma SRC-3 recruitment agonists: TR-FRET artefact; PPARgamma/SRC-3 format; hits give high values; TR-FRET ratio at 8 µM; actives 0.39% (n = 99,000)
PPARg SRC-3 ag = PPARgamma-driven SRC-3 recruitment agonism. P37231. biochemical PPARgamma/SRC-3 coactivator recruitment assay. activation, % at 8 µM. actives 0.26% (n = 200,000). AID 731; in the data active = activation above about 23%;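 note: 0% = DMSO and 100% = reference agonist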
PPARg SRC-1 ag = PPARgamma-driven SRC-1 recruitment agonism. P37231. activation, % at 8 µM. actives 0.41% (n = 200,000). AID 631. PPARgamma-SRC-1 coactivator recruitment biochemical assay; in the data active = activation above about 19%;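 note: 0% = DMSO and 100% = reference agonist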
SRC1 TRFRET art = flags TR-FRET format artefacts in PPARgamma SRC-1 recruitment agonist screen. TR-FRET detection artefact counter-screen, emission ratio; hits give high values. TR-FRET ratio at 8 µM. actives 0.34% (n = 99,000). AID 1051; in the data active = TR-FRET ratio above about 2300
PPARg SRC2 ag = confirmation of agonists of SRC-2 recruitment by human PPARgamma. shares compounds with PPARg SRC-3 ag. biochemical SRC-2 recruitment by PPARgamma. activation, % at 8 µM. actives 52% (n = 790). AID 1297; in the data active = activation above about 22%;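 note: 0% = vehicle alone and 100% = reference agonist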
PPARg SRC1 ag = confirmation of agonists of SRC-1 recruitment by human PPARgamma; PPARgamma–SRC-1 coactivator recruitment biochemical assay; shares compounds with PPARg SRC-3 ag; AID 1300; activation, % at 8 µM; actives 43% (n = 790); in the data active = activation above about 20%;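 note: 0% = vehicle wells and 100% = reference agonist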
PPARg SRC3 ag = confirmation of agonists of SRC-3 recruitment by human PPARgamma; shares compounds with PPARg SRC-3 ag; biochemical PPARgamma-SRC-3 coactivator recruitment, agonist mode; actives 29% (n = 790); activation, % at 8 µM; in the data active = activation above about 24%;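 note: 0% = vehicle wells and 100% = reference agonist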
Numbers without * were called inactive; . = no result shown. Cut-off read from the data, not from the text of the source, unless noted: active = TR-FRET ratio above about 2000; inactive = the rest.

SMILES	PPARg SRC-2 ag	TR-FRET SRC-2 ct	SRC3 TRFRET art	PPARg SRC-3 ag	PPARg SRC-1 ag	SRC1 TRFRET art	PPARg SRC2 ag	PPARg SRC1 ag	PPARg SRC3 ag
Cc1cccc(N(Cc2cc3ccccc3[nH]c2=O)S(=O)(=O)c2ccccc2)c1	8	1432	1506	0	4	1731	.	.	.
O=c1c2oc3ccccc3c2ncn1Cc1ccccc1F	6	1439	.	1	-1	.	.	.	.
Cc1ccc(C(C)NC(=O)/C(C#N)=C\c2c(C)[nH]c3ccccc23)cc1 (configuration not stated)	10	1569	.	4	19*	.	6	17	14
O=S(=O)(Cc1ccc(Cl)cc1)c1ccccc1-c1nnc(-c2ccccc2)o1	26*	2006*	.	17	10	.	1	3	0
COCCN1C(=O)C(O)=C(C(=O)c2cccs2)C1c1ccccc1 (configuration not stated)	3	1641	.	14	19*	.	20	12	11
COc1ccccc1C(=O)N(NC(=O)Oc1ccccc1)C(C)(C)C	-5	1538	1548	0	-2	1845	.	.	.
CCOCCCNC(=O)/C(C#N)=C/c1ccc(Cl)c([N+](=O)[O-])c1	11	1826	1683	30*	16	1865	10	19	20
CCn1c(=O)cc(SCC(=O)NCCCN2CCC(C)CC2)c2ccccc21	26*	1872	1905	9	14	2386*	21	13	12
CCCC(=Nc1ccc(N)cc1)C1=C(O)C(C(=O)OC)C(C)(C)CC1=O (configuration not stated)	19	1541	.	27*	9	.	3	1	2
Cc1cccc(S(=O)(=O)C(C#N)c2nc3ccccc3nc2N2CCCC2)c1 (configuration not stated)	11	1588	.	14	19*	.	8	11	6
CN(C)/C=N/C1=C(C#N)C(c2cccs2)c2ccc3ccccc3c2O1 (configuration not stated)	9	1717	1664	2	3	1631	.	.	.
O=C(Nc1ncn[nH]1)c1cccc(S(=O)(=O)N2CCOCC2)c1	-3	1306	1414	2	-2	1745	.	.	.
COC(=O)c1sc(NC(=O)CSc2nnc(C(C)C)n2C)nc1C	14	1715	.	10	19*	.	0	0	0
O=c1c(Cc2ccc(Cl)cc2)c(O)ccn1Cc1cccs1	10	1634	1730	8	6	2048	.	.	.

Screening results deposited in PubChem BioAssay by The Scripps Research Institute Molecular Screening Center.
